Bioassay records as filed in PubChem BioAssay.
The list is not random: actives were taken first. Their share in the collection is about 2.8%.
PAX8 reporter: inhibitors of PAX8-driven TPO luciferase reporter, primary screen, RMG-I cells, single concentration. AID 652154, 2013. inhibition, % at 12.6 µM. SteadyGlo, 24 h. actives 1.2% (n = 360,000);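 active = mean replicate inhibition at least 60% with every replicate also reaching 60%; inconclusive = only one of the two criteria is met; inactive = mean below 60% and not all replicates reaching 60%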;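 note: luciferase light reporting Pax8 driven TPO promoter activity; plate controls were median of neutral control wells for no effect and mitoxantrone controls for full effect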
EBV LMP1 NFkB: EBV LMP1-driven NF-kappaB luciferase reporter inhibitors, primary screen, cell-based, luminescence, single point; LMP1-induced NF-kappaB luciferase reporter cells; inhibition, % at 12.5 µM; actives 0.69% (n = 350,000); in the data active = inhibition above about 41%; inconclusive = no clear call, values can overlap the other calls;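 note: 0% = neutral control wells and 100% = reference inhibitor control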
N-glyco inh: increase of ERlucT glycosylation luciferase signal, primary screen, N-linked glycosylation inhibitor project, D54 ERlucT cells, luminescence, set 2 | D54 ERlucT glycosylation luciferase reporter, 24 h; percent of 100 nM tunicamycin response | reporter increase, % at 12.5 µM | actives 0.23% (n = 360,000) | AID 588692, 2011;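 active = mean luciferase reporter signal, scaled so untreated is 0 and the glycosylation-blocking control 100, at or above a set limit in every replicate; inconclusive = mean reaches the limit but not every replicate does; inactive = mean below the limit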;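 note: luciferase carries N-glycosylation sites so blocking glycosylation raises the light; 0% = median of neutral control wells and 100% = median of 100 nM tunicamycin wells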
Shn3 inh set2: reduction of Shn3 3'UTR firefly luciferase signal, primary screen, Schnurri-3 inhibitor project, cell-based, Clone20 osteoblasts, set 2 | Clone20 osteoblast Shn3 3'UTR firefly luciferase, 24 h | inhibition, % at 12.5 µM | actives 0.52% (n = 360,000) | AID 588674, 2011;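 active = mean inhibition of at least 75% with every replicate also reaching 75%; inconclusive = mean inhibition at least 75% but some replicate below; inactive = mean inhibition below 75%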;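 note: 0% = median of neutral control wells and 100% = pilot-screen positive control compound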
NSD2 HMT inh: NSD2 histone methyltransferase inhibitors, primary screen, biochemical, AlphaScreen, single concentration, set 2. actives 0.54% (n = 310,000). inhibition, % at 12.5 µM. NSD2 peptide methylation, 120 min. AID 743445, 2014; in the data active = inhibition above about 50%
Target sequence (O96028 whole entry, looked up): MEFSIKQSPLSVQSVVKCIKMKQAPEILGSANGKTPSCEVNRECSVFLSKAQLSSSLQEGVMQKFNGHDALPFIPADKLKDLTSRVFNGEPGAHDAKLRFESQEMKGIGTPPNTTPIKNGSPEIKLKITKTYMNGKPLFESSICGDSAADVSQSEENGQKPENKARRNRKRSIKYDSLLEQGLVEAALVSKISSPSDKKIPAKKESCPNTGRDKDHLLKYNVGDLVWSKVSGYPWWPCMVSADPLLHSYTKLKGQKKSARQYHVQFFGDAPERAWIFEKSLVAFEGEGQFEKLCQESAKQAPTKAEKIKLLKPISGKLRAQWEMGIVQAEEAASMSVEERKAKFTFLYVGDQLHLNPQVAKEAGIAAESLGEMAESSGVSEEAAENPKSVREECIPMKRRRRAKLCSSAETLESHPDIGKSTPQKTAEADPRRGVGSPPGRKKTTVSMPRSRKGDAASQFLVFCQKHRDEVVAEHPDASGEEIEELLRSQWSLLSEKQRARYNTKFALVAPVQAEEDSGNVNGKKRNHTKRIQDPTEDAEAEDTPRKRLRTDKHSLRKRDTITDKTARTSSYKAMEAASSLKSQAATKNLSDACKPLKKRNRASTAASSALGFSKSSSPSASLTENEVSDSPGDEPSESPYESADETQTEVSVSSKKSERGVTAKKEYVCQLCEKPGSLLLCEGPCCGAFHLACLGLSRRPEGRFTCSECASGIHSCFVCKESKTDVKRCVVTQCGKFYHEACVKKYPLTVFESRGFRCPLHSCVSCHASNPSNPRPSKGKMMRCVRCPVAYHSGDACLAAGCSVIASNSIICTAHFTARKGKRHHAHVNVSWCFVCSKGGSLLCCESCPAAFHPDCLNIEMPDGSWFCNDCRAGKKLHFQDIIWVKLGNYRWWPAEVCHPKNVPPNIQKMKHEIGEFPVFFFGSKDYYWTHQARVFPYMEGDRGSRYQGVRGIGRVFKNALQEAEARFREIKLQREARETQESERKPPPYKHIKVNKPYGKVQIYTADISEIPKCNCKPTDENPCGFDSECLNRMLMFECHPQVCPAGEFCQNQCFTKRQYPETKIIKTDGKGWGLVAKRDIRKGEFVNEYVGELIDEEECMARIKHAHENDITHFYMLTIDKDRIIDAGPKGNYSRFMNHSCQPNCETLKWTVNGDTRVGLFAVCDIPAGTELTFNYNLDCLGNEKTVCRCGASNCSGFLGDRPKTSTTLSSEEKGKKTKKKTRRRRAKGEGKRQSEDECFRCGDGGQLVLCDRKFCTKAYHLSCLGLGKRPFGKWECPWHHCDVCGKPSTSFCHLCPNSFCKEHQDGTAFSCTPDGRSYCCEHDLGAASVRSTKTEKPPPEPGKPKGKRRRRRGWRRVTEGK
Env fusion inh: inhibitors of HIV-1 Env-driven cell-cell fusion, primary screen, HeLa-JRFL effector, CEM21 target cells, luciferase | inhibition, % at 12.3 µM | actives 1.1% (n = 360,000);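 active = mean replicate inhibition score of at least 50 and every replicate individually at or above 50; inconclusive = only one of the two criteria met; inactive = mean below 50 and not all replicates reaching 50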;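 note: 0% = plate neutral controls and 100% = maraviroc near 300 nM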
Numbers without * were called inactive; i = inactive; u = inconclusive; x = no result shown; [ ] = remark or other dose.

SMILES	PAX8 reporter	EBV LMP1 NFkB	N-glyco inh	Shn3 inh set2	NSD2 HMT inh	Env fusion inh
CC[C@H]1OC(=O)[C@H](C)[C@@H](O[C@H]2C[C@@](C)(OC)[C@@H](O)[C@H](C)O2)[C@H](C)[C@@H](O[C@@H]2O[C@H](C)C[C@H](N(C)C)[C@H]2O)[C@](C)(OC)C[C@@H](C)C(=O)[C@H](C)[C@@H](O)[C@]1(C)O	-19.7	-0.4	0.5	10.1	x	-149.5
CN1CCN(C(=O)C[C@@H]2CC[C@H]3[C@@H](COC[C@H](O)CN3Cc3ccc(Oc4ccccc4)cc3)O2)CC1	7.7	x	x	x	x	x
CCCCCCN(C(=O)CCCCCN1C(=O)NC(c2ccc(-c3ccccc3)cc2)C(C(=O)OCc2ccccc2)=C1C)C(C)C(=O)NCCCC (stereo not drawn)	74.9*	x	x	x	x	u
CCCNC(=O)[C@@H]1[C@@H](CO)[C@@H]2Cn3c(ccc(C4=CCCC4)c3=O)[C@@H]2N1C(=O)c1cnccn1	13.2	x	x	x	x	x
C[C@@H]1CN([C@H](C)CO)C(=O)c2cc(NC(=O)NC3CCCCC3)ccc2O[C@H]1CN(C)Cc1ccc2c(c1)OCO2	-1.7	x	x	x	x	-5.7[16.7 µM]
CN(CC(=O)Nc1cccnc1)S(=O)(=O)c1ccc(Br)cc1	-1.8	49.6*	2.0	-0.2	1.0	12.8
CC(C)Cc1nc2oc3c(NCC4CCCO4)ncnc3c2c2c1CCC2 (stereo not drawn)	81.6*	12.4	4.5	13.3	-0.5	17.7
C[C@H](NC(=O)c1ccco1)C(=O)Nc1nc(-c2ccccn2)cs1	-1.1	8.7	0.3	43.4	-4.7	-10.9
COc1ccccc1NS(=O)(=O)c1ccc(C)c(C(=O)NC2CCN(Cc3ccccc3)CC2)c1	13.2	5.3	-3.2	54.3	x	29.9
CC(C)(C)c1ccc(Cn2nnc3c(=O)[nH]c(C4CCCN(C(=O)Cc5cccs5)C4)nc32)cc1 (stereo not drawn)	x	12.1	-0.1	11.3	2.2	63.4*
Cc1noc(C)c1C(=O)N(C)C[C@H]1OCc2ccccc2-c2c(n(C)c3ccccc23)C(=O)N([C@H](C)CO)C[C@@H]1C	12.9	x	x	x	x	15.0[16.7 µM]
c1ccc(CN2CCC(Nc3nc(-c4cccnc4)nc4ccccc34)CC2)cc1	20.6	-9.0	39.6*	6.4	1.6	-13.2
C[C@@H]1CN([C@H](C)CO)C(=O)c2cccc(NC(=O)c3ccncc3)c2O[C@H]1CN(C)S(=O)(=O)c1ccc(Cl)cc1	7.4	x	x	x	x	x
COc1ccc(CCC(C)NCc2ccc(F)cc2)cc1 (stereo not drawn)	5.9	-4.3	2.1	-5.6	-0.5	u
COc1ccc(S(=O)(=O)N(C)C[C@@H]2OCCCC[C@H](C)Oc3ccc(NC(=O)C4CCCCC4)cc3C(=O)N([C@@H](C)CO)C[C@@H]2C)cc1	65.4*	x	x	x	x	-21.4[16.7 µM]
CC(C)(C)c1nc2c(s1)CCc1onc(-c3ccc(Br)cc3)c1-2	-18.9	42.9*	-4.2	5.1	x	-22.6
C[C@H]1CN([C@@H](C)CO)C(=O)c2cc(NC(=O)Nc3ccc4c(c3)OCO4)ccc2O[C@H]1CN(C)S(=O)(=O)c1cccs1	x	x	x	x	x	57.2*[16.7 µM]
COc1ccccc1Sc1nc(-c2ccccn2)ncc1OC	-1.8	8.5	0.9	25.9	10.6	1.2
CCCCc1nn(-c2cc(Cl)ccc2OC)c2c1C(=O)CC(C)(C)C2	1.5	-1.5	-0.7	11.1	x	57.4*
COc1cc(O)c(C(CCN2CCCC2)c2ccc(N(C)C)cc2)c(OC)c1 (stereo not drawn)	-3.6	4.7	-1.5	8.4	x	-70.6
Cc1ccc(S(=O)(=O)Nc2ccc3c(c2)C(=O)N([C@H](C)CO)C[C@H](C)[C@@H](CN(C)Cc2ccc(Cl)c(Cl)c2)OCCCC[C@@H](C)O3)cc1	19.7	x	x	x	x	-21.4[16.7 µM]
CC(C)C[C@@]12C(=O)N(c3cccc(Cl)c3)C(=O)N1[C@H](c1ccc(Cl)cc1)[C@@H]1C(=O)N(C3CCCCC3)C(=O)[C@@H]12	3.6	0.1	-4.0	10.4	x	67.4*
CCCC(=O)Nc1ccc2c(c1)OC[C@H](C)N(C(=O)c1ccccn1)C[C@@H](C)[C@@H](OC)CN(C)C2=O	-1.4	x	x	x	x	x
Cc1noc(C)c1S(=O)(=O)N(C)C[C@H]1OCCCC[C@@H](C)Oc2ccc(NC(=O)Nc3ccc4c(c3)OCO4)cc2C(=O)N([C@@H](C)CO)C[C@@H]1C	-2.7	x	x	x	x	13.4[16.7 µM]
C[C@H](O)C#Cc1ccc2c(c1)O[C@H](CN(C)Cc1ccccc1)[C@@H](C)CN([C@@H](C)CO)S2(=O)=O	x	x	x	x	x	-21.9[16.7 µM]
SMILES	PAX8 reporter	EBV LMP1 NFkB	N-glyco inh	Shn3 inh set2	NSD2 HMT inh	Env fusion inh
CC(C)NC(=O)N(C)C[C@@H]1Oc2ccc(NC(=O)NC3CCCCC3)cc2C(=O)N([C@@H](C)CO)C[C@H]1C	x	x	x	x	x	10.5[16.7 µM]
COc1ccc(CNC(=O)c2cccc3c(-c4cccnc4)coc23)cc1OC	14.3	x	u	88.4*	4.6	-5.1
CCC(=O)N1CCN(c2ccc(NC(=O)c3ccc([N+](=O)[O-])o3)cc2Cl)CC1	99.0*	-48.0	0.9	95.9*	34.7	i
COC(=O)C[C@H]1CC[C@@H]2[C@@H](COc3ccc(NC(=O)Nc4cccc(F)c4)cc3C(=O)N2C)O1	2.1	x	x	x	x	x
C[C@@H]1CCCCO[C@@H](CN(C)S(=O)(=O)c2ccc(Cl)cc2)[C@H](C)CN([C@H](C)CO)C(=O)c2cc(NS(=O)(=O)c3cccs3)ccc2O1	70.4*	x	x	x	x	18.0[16.7 µM]
Cc1noc(C)c1S(=O)(=O)N(C)C[C@@H]1Oc2ccc(NC(=O)Nc3ccccc3)cc2CC(=O)N([C@@H](C)CO)C[C@H]1C	2.5	x	x	x	x	-8.3[16.7 µM]
COc1ccccc1N(C)S(=O)(=O)c1ccc(C(=O)Nc2cc(F)ccc2C)cc1	17.3	-7.0	-0.8	82.9*	-2.4	-59.9
O=C1Cc2ccccc2Sc2ccc(O)cc21	40.1	-1.4	0.2	2.6	6.4	x
C[C@H]1CN([C@@H](C)CO)S(=O)(=O)c2ccc(C#Cc3ccccc3F)cc2O[C@@H]1CN(C)C(=O)Cc1ccccc1	58.5	x	x	x	x	10.2[16.7 µM]
C[C@@H]1CN([C@H](C)CO)C(=O)c2cc(NS(=O)(=O)c3ccc(Cl)cc3)ccc2O[C@@H](C)CCCCO[C@@H]1CN(C)Cc1ccc(C(F)(F)F)cc1	4.5	x	x	x	x	u
CCOC(=O)c1c2c(n(-c3ccc(OC)cc3)c1C)C(=O)C(=O)c1ccccc1-2	x	86.5*	-20.8	97.3*	x	x
COc1ccc(NC(=O)Nc2ccc(F)c(F)c2)c(OC)c1	-18.5	66.9*	-3.9	2.5	-0.9	2.2
COC(=O)c1ccc(N2CCC(c3cc(-c4ccc(OC)cc4)n[nH]3)CC2)c([N+](=O)[O-])c1	-17.4	-10.3	-1.1	61.9	0.1	-6.6
COCCCN(C(=S)NC(=O)C12CC3CC(CC(C3)C1)C2)c1c(N)n(Cc2ccccc2)c(=O)[nH]c1=O	-0.9	-1.8	-2.5	-2.4	-3.3	84.4*
CC1(C)CC(=O)C2=C(C1)OC(c1ccc(O)cc1)C(C#N)=C2N (stereo not drawn)	81.1*	-1.7	0.2	0.4	-2.1	x
c1ccc2c(c1)OCCOCCOCCOCCOCCOc1ccccc1OCCOCCOCCO2	47.9	12.9	0.6	85.7*	0.3	u
CC(C)C[C@H]1CNC(=S)N1CC1CCCN1C[C@H](Cc1ccc(O)cc1)N1C[C@H](Cc2ccccc2)N(CC2CCCCCC2)C1=S (stereo partly drawn)	25.9	2.1	-8.6	9.5	x	58.2*
COc1cc2c(O)c3c(c(-c4ccc5c(c4)OCO5)c2cc1OC)C(=O)OC3	x	-241.2	-13.1	79.9	x	63.2*
Cc1cccc(N(C)c2cc(-c3ccc(F)cc3)nc3ccnn23)c1	11.7	x	-0.5	10.0	-13.7	62.8*
